Drawing on PubChem BioAssay AID1347170 (National Center for Advancing Translational Sciences (NCATS), 2019), this text covers Potency and activity change, negative = cytotoxicity for 33 molecules.

Results filed as inconclusive are left out. Entries that show only a call come without a potency. Calls of active or inactive are those of the source. Calls come from the whole dose curve; as a rule, active = well fitted cell-killing curve with a large enough effect; inconclusive = small, poorly fitted or top-dose-only effect, or another doubt; inactive = flat fitted curve, though single readings scatter.

A short description of this test: Vero cells viability counterscreen for qRT-PCR qHTS assay of selected Zika virus inhibitors. As to conditions: CellTiter-Glo ATP luminescence, 24 h; series mostly up to 41.8 µM. The text has this:
Assay Submitters (PI): Avindra Nath, Ph.D., National Institute of Neurological Disorders and Stroke (NINDS), Bethesda, MD Radhakrishnan Padmanabhan, Ph.D., Georgetown University (GU), Washington D.C. Zika Virus causes congenital defects, including microcephaly and is associated with Guillain-Barre syndrome, eningoencephalitis and myelitis in infected adult. […] Using a target-based approach, we hope to establish a screening paradigm to uncover novel, cell-active NS2B-NS3 protease (Zika Virus) specific inhibitors from NCATS' collection of small molecules using qHTS. […] Four assay panel was created to identify potential Zika Virus inhibitors. Namely, (1) GU unlinked NS2B-NS3 AMC tagged protease qHTS, (2) GU unlinked NS2B-NS3 Rhodamine tagged protease qHTS, (3) NINDS linked NS2B-NS3 AMC tagged protease qHTS, (4) NINDS linked NS2B-NS3 Rhodamine tagged protease qHTS. Inhibitors of the Zika virus primary screens are confirmed using qRT-PCR secondary assays, mCherry orthogonal assay, and Vero cells viability counterscreen. Cytotoxic compounds identified in the Vero cell viability counterscreen were excluded from the list of potential Zika virus inhibitors. Early Translation Branch (ETB) National Center for Advancing Translational Sciences (NCATS), Rockville, MD National Institute of Health (NIH), Bethesda, Maryland
Vero Cell Viability Assay: Vero cell cytotoxicity was determined using a luminescent readout with CellTiter Glo reagent (Promega, Madison, WI), which is based on measuring the ATP content within cells. Briefly, 4 uL of Vero cells at 2.5 x 10^5 cells/mL in DMEM containing 4% FBS were dispensed into 1536-well solid bottom tissue treated white plate using a Multidrop Combi dispenser (Thermo Scientific). Plates were incubated at 37 degrees C, 95% humidity, and 5% CO2 overnight to allow for cell attachment. Compounds were dissolved in DMSO at different concentrations and transferred via pintool (Wako Automation), for a final concentration of 57 uM - 0.029 uM. Plates were again incubated for 24 hours, followed by a 2 uL addition of CellTiter Glo. Finally, plates were incubated for 30 minutes at 37 degrees C and 5% CO2 before being read on a ViewLux (Perkin Elmer) for luminescence.
Turning to `N#CC(c1ccnc(OCc2ccc(CN3CCOCC3)cc2)n1)c1nc2ccccc2s1` (stereo not drawn), the Potency result was “inactive”.
As for `COc1cc(/C=C/c2ccccc2)c(C(=O)O)c(O)c1CC=C(C)C`, the Potency result is “inactive”.
For `CCOc1ccc(-c2cc(NC(=O)c3c(F)cccc3F)c(C(=O)O)s2)cc1`, the Potency result was “inactive”.
`O=C(O)c1c(Sc2ccccc2)c2cc(Cl)ccc2n1Cc1ccc(Cl)cc1`: the Potency entry is “inactive”.
As to `N#CC1(c2cccc(C(=O)Nc3cc(Oc4ccc5nc(NC(=O)C6CC6)sc5n4)ccc3F)c2Cl)CC1`, the Potency entry was “inactive”.
Consider `O=C(O)c1ccc(-n2nc(-c3ccccc3O)nc2-c2ccccc2O)cc1`, for which the Potency result was “inactive”.
With `CC1(C)CCC(CN2CCN(c3ccc(C(=O)NS(=O)(=O)c4ccc(NCC5CCOCC5)c([N+](=O)[O-])c4)c(Oc4cnc5[nH]ccc5c4)c3)CC2)=C(c2ccc(Cl)cc2)C1`, the Potency was 3.16 µM (active).
Still for that read-out and setting: then `COc1cccc(-n2nc(C(=O)O)cc2-c2ccc(C3CCCCC3)c(Cl)c2)c1`, with “inactive”; and `Oc1c(Cl)cc(Cl)c(Cl)c1Cc1c(O)c(Cl)cc(Cl)c1Cl`, with 35.5 µM (active).
Still for that read-out and setting: to `Cc1ccc2[nH]c(=O)c(C3=NN(C(=O)CCC(=O)O)C(c4ccc(Br)cc4)C3)c(-c3ccccc3)c2c1` (stereo not drawn) belongs “inactive”; to `Oc1cccc(-c2c3nc(c(-c4cccc(O)c4)c4ccc([nH]4)c(-c4cccc(O)c4)c4nc(c(-c5cccc(O)c5)c5ccc2[nH]5)CC4)C=C3)c1`, “inactive”; to `CC1(C)CC[C@]2(C(=O)O)CC[C@]3(C)C(=CCC4[C@@]5(C)C[C@@H](O)[C@H](O)C(C)(C)C5CC[C@]43C)C2C1` (stereo partly drawn), “inactive”.
`COc1cc2c(c(O)c1OC/C=C(\C)CC/C=C(/C)CCC=C(C)C)CN(C(CCC(=O)O)C(=O)O)C2=O` (stereo not drawn): the Potency entry is “inactive”.
As to `COc1ccc(-c2ccccc2)cc1NS(=O)(=O)c1cc(Cl)cc(Cl)c1O`, the Potency result was “inactive”.
Same read-out and setting: then `O=C(Nc1ccc([N+](=O)[O-])cc1Cl)c1cc(Cl)ccc1O`, with “inactive”.
`Cc1cccc(C)c1NS(=O)(=O)c1ccc(NS(=O)(=O)c2ccc3c(c2)OCCO3)cc1`: the Potency result is “inactive”.
On the same count and under the same terms, to `CN(C)[C@@H]1C(=O)C(C(N)=O)=C(O)[C@@]2(O)C(=O)C3=C(O)c4c(O)ccc(Cl)c4[C@@H](O)[C@H]3C[C@@H]12` belongs “inactive”.
In the case of `CC(=O)O[C@@H]1C[C@]2(C)[C@@]3(CCC4[C@@]5(C)CC[C@H](O[C@@H]6O[C@H](C(=O)O)[C@@H](O)[C@H](O[C@@H]7O[C@H](CO)[C@H](O)[C@H](O)[C@H]7O[C@@H]7O[C@@H](C)[C@H](O)[C@@H](O)[C@H]7O[C@@H]7OC[C@](O)(CO)[C@H]7O)[C@H]6O[C@@H]6O[C@H](CO)[C@H](O)[C@H](O)[C@H]6O)C(C)(C)C5CC[C@]42C)O[C@@H](O)[C@]12C3CC(C)(C)[C@@H](OC(=O)/C=C/c1ccc(O)c(O)c1)[C@@H]2OC(=O)/C=C/c1ccccc1` (stereo partly drawn), the activity change, negative = cytotoxicity was 2.61% [at 7.93 µM] (inactive).
`C/C(=C\c1ccc(C(=O)O)cc1)c1ccc2c(c1)C(C)(C)CCC2(C)C`: the Potency result was “inactive”.
Regarding `COc1cc(C)c(C(=O)OC2C(C)OC(OC3CCC(C)C4C3C=C(C)C3/C(C)=C\CC/C(C)=C/C5(C)C=C(C(=O)O)C(C)CC56OC(=O)/C(=C(\O)C34C)C6=O)C(O)C2O)c(OC)c1` (stereo not drawn), the activity change, negative = cytotoxicity is 3.72% [at 10.4 µM] (inactive).
As to `CC(Oc1ccccc1)C(=O)Nc1ccc(C(=O)OCc2cc(=O)n3nc(C4CC4)sc3n2)cc1` (stereo not drawn), the Potency entry is “inactive”.
Take `O=C(O)c1ccc(O)c2ncc(N3CCCN(CCc4cccc5ccccc45)CC3)cc12`: the Potency result is “inactive”.
Turning to `CC(C)c1cccc2c(-c3ccccc3)cc(-c3ccc(-c4ccc(C(=O)O)cc4)[nH]3)nc12`, the Potency is 25.1 µM (active).
Still for that read-out and setting: to `CC(C)c1ccc2c(c1)c(SC(C)(C)C)c(CC(C)(C)C(=O)O)n2Cc1ccc(Cl)cc1` belongs 15.8 µM (active); to `N#CC(c1ccc(Cl)cc1)c1c(Cl)cc(-n2ncc(=O)[nH]c2=O)cc1Cl` (stereo not drawn), “inactive”.
Still for that read-out and setting: to `Cc1cc(C(C#N)c2ccc(Cl)cc2)c(Cl)cc1NC(=O)c1cc(I)cc(I)c1O` (stereo not drawn) belongs 31.6 µM (active).
For `CC(C)=CCCC1(C)C=Cc2c(O)c3c(c(CC=C(C)C)c2O1)OC12C(=CCCC1C(C)(C)O[C@@]2(C/C=C(\C)C(=O)O)C(=O)O)C3=O` (stereo partly drawn), the Potency entry was “inactive”.
Regarding `O=C1NC(=O)/C(=C/c2cccc(C(F)(F)F)c2)S1`, the Potency entry is “inactive”.
Regarding `Cc1ccn(-c2cc(Cl)ccc2[C@@H](Oc2cc(-c3ccc(C[C@H](N)C(=O)O)cc3)nc(N)n2)C(F)(F)F)n1`, the Potency entry was “inactive”.
On to `COc1cc(Nc2nc3ccccc3nc2NS(=O)(=O)c2cccc(NC(=O)c3ccc(C)c(OC)c3)c2)cc(OC)c1`, for which the Potency result was “inactive”.
Regarding `CC(C)(C)Sc1c(CC(C)(C)C(=O)O)n(Cc2ccc(Cl)cc2)c2ccc(OCc3ccc4ccccc4n3)cc12`, the Potency entry was “inactive”.
On the same count and under the same terms, then `O=S(=O)(O)c1ccc2cc(N=Nc3cc(S(=O)(=O)O)c4cccnc4c3O)ccc2c1`, with “inactive”; and `CCCCCCCOc1cc2c(cc1/C(C)=C/c1ccc(C(=O)O)cc1)C(C)(C)CCS2(=O)=O`, with “inactive”.
